Results from the supplement of paper PMC12297408.
Counter-ions that a name gives are not always drawn.

Test system: Plasmodium falciparum NF54/iGP1_RE9H ulg8 stage V gametocytes
Test: gametocyte viability (luciferase signal relative to DMSO control) (% of DMSO control); higher = less gametocytocidal activity, active = 50 or less
Conditions: concentration: 1 µM; exposure time: 72 h
Description: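 Synchronous P. falciparum NF54/iGP1_RE9H ulg8 mature stage V gametocytes (day 12) were exposed to Cayman Epigenetics Screening Library compounds at 10 µM or 1 µM for 72 h at 37 °C. Viability was read as RE9H luciferase bioluminescence, normalised to DMSO plate controls (100%); 50 µM methylene blue was the positive control.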

Compound | gametocyte viability
Cc1sc2c(c1C)C(c1ccc(Cl)cc1)=N[C@@H](CC(N)=O)c1nnc(C)n1-2 | 90.9 (inactive)
COc1cc(C(=O)N2CC[C@@H](O)[C@@H](N)C2)cc2nc(-c3cc4ccccc4n3CC3CC3)n(C)c12 [GSK484 (hydrochloride)] | 94.7 (inactive)
Cc1sc2c(c1C)C(c1ccc(Cl)cc1)=NC(CC(=O)O)c1nnc(C)n1-2 (single isomer, unassigned; (+)) [(+)-JQ1 (free acid)] | 85.8 (inactive)
N[C@@H]1C[C@H]1c1ccccc1 [Tranylcypromine (hydrochloride)] | 91.7 (inactive)
C[S+]([O-])CCCCN=C=S (centres undefined) [Sulforaphane] | 99.8 (inactive)
CN(C)NC(=O)CCC(=O)O [Daminozide] | 95.2 (inactive)
CC1=CC(=O)c2c(O)cccc2C1=O [Plumbagin] | 71.2 (inactive)

Same assay, conditions: concentration: 10 µM; exposure time: 72 h

Compound | gametocyte viability
Cc1sc2c(c1C)C(c1ccc(Cl)cc1)=N[C@@H](CC(N)=O)c1nnc(C)n1-2 | 93.5 (inactive)
COc1cc(C(=O)N2CC[C@@H](O)[C@@H](N)C2)cc2nc(-c3cc4ccccc4n3CC3CC3)n(C)c12 [GSK484 (hydrochloride)] | 41.8 (active)
Cc1sc2c(c1C)C(c1ccc(Cl)cc1)=NC(CC(=O)O)c1nnc(C)n1-2 (single isomer, unassigned; (+)) [(+)-JQ1 (free acid)] | 88.2 (inactive)
N[C@@H]1C[C@H]1c1ccccc1 [Tranylcypromine (hydrochloride)] | 91.4 (inactive)
C[S+]([O-])CCCCN=C=S (centres undefined) [Sulforaphane] | 96.2 (inactive)
CN(C)NC(=O)CCC(=O)O [Daminozide] | 88.8 (inactive)
CC1=CC(=O)c2c(O)cccc2C1=O [Plumbagin] | 16.7 (active)
